Rows were chosen to be rich in hits. Some 12% of all compounds tested hit in one or more screens of this group.
Arbovirus anti = arbovirus infection inhibition; arbovirus infection cell-based antiviral screen; inhibition, % at 10 µM; 200,000 tested, 0.37% active; AID 1251; in the data active means inhibition above about 30%
WT yeast gro inh = growth inhibition of WT yeast, mitochondrial fusion screen; mitochondrial fusion phenotypic screen, WT strain; inhibition, % at 10 µM; 190,000 tested, 2.1% active; in the data active means inhibition above about 58%; tested in S. cerevisiae
CHOP inhibitor = inhibitors of CHOP induction in ER stress response; CHO-K1 CHOP-promoter luciferase, tunicamycin-induced, 15-18 h; inhibition, % at 10 µM; 220,000 tested, 3.8% active; AID 2732;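 active means compounds that reduced the stress-induced luciferase reporter signal by more than about 70% of percent inhibition, limit read from the data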
L major viab = Leishmania major promastigote growth inhibition; Leishmania major promastigotes, resazurin fluorescence viability; inhibition, % at 10 µM; AID 1063; 200,000 tested, 9% active; in the data active means inhibition above about 50%;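 further: promastigotes grown with compound for 44 hours at 28 °C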
Each line names hits and unclear results; the compound was inactive in the other large screens.

CNS(=O)(=O)c1cccc(C(=O)OCC(=O)N(Cc2ccccc2)C(C)(C)C)c1	none
Cc1cccc(OC2CCN(Cc3c(C(=O)N4CCCC4)nc4ccccn34)CC2)c1	L major viab 99
C[C@H]1CC[C@H]2C(=O)N[C@H](Cc3ccccc3)C(=O)N2[C@@H]1c1ccccc1	none
Cc1nnc(NC(=O)CSc2nc3c(c(=O)n2CCc2ccccc2)SC(C)C3)s1 (stereo not given)	CHOP inhibitor 93
Cc1[nH]nc2c1C(c1ccsc1)C(C#N)=C(N)O2 (stereo not given)	L major viab 57
CCCCSCCCNC(=S)Nc1ccccc1C	WT yeast gro inh 73
O=C(COc1ccc2c(c1)CCC2)N1CCc2ccccc21	L major viab 52
Cc1nn(C)cc1CN(C)Cc1ccc(OCC(O)CN2CCCCC2)cc1 (stereo not given)	Arbovirus anti 34
O=S(=O)(c1ccc(Cl)cc1)N1CCC(N2CCOCC2)CC1	L major viab 91
CC(C)(C)c1c(Cl)c(O)c(-c2ccccc2)c(=O)n1-c1ccccc1	Arbovirus anti 84
CC1=C(C(=O)OC(C)C)C(c2cccc(F)c2)N2C(=O)C(C)SC2=N1 (stereo not given)	CHOP inhibitor 73.9
Cc1cccc(-c2nsc(SCC(=O)NCC3CCCO3)n2)c1 (stereo not given)	none
O=C(Nc1ccccc1)N1N=C(c2cccs2)CC1c1cccs1 (stereo not given)	L major viab 89.5
c1ccc2cc(CN3CCOCC3)ccc2c1	L major viab 54.0
COc1ccc(NC(=O)c2c(NC(=O)CNCc3ccco3)sc3c2CCC3)c(OC)c1	CHOP inhibitor 71
N/C(=N\OC(=O)CCC1CCCC1)c1cccc([N+](=O)[O-])c1	none
O=C(CSc1ccccc1)N1CCN(C(=O)c2ccco2)CC1	none
CCOc1nc(C)ccc1-c1noc(-c2ccccc2OC)n1	CHOP inhibitor 72
Cc1cccc(-n2c(C)nc3cc(C(=O)NCc4ccc5c(c4)OCO5)ccc32)c1	none
Cc1[nH]c2ccccc2c1C(c1ccncc1)N1CCN(c2ccccc2F)CC1 (stereo not given)	L major viab 51
Cc1csc(N(C(=O)c2ccc(S(=O)(=O)N(C)C)cc2)c2ccccc2)n1	none
CC(=O)N1N=C(c2ccc(C)cc2)OC1c1ccc(Br)cc1 (stereo not given)	WT yeast gro inh 63, CHOP inhibitor 93
O=[N+]([O-])c1ccc(OCCN2CCCCCC2)cc1	none
C=C(C)c1cccc(C(C)(C)NC(=O)Nc2ccc(Cl)cn2)c1	WT yeast gro inh 74, CHOP inhibitor 78
CC(C(=O)NC1CCCC1)N1CCN(Cc2ccccc2)CC1 (stereo not given)	L major viab 73
Cc1cccc(N(CC(=O)NC2CCCCC2)C(=O)Cn2nnc(-c3ccc(C)o3)n2)c1	none
CC(=O)N1CCC(N(CCN2CCOCC2)C(=S)Nc2c(C)cccc2C)CC1	none
CCSC1=NSC2=NC(=O)/C(=C\c3coc4ccccc4c3=O)C(=N)N12	Arbovirus anti 31
CS(=O)(=O)Nc1ccc(C(=O)NCCSC2CCCCC2)cc1	none
O=C(CCC(=O)c1ccc(F)cc1)Nc1cccnc1	none
O=C(OCC(=O)N1CCc2ccccc2C1)c1cc(=O)[nH]c2ccccc12	none (no result: Arbovirus anti, WT yeast gro inh, L major viab)
Cc1cccc(NC(=O)NC(C)CCc2ccccc2)c1 (stereo not given)	none
CC[n+]1c(/C=C/Nc2ccccc2)oc2ccccc21	L major viab 96
COC(=O)[C@H](Cc1c[nH]c2ccccc12)NC(=O)Nc1ccccc1OC	none (no result: Arbovirus anti, WT yeast gro inh, L major viab)
O=C(COc1ccccc1)Nc1ccccc1Oc1ccccc1	WT yeast gro inh 61.7
O=C(NCc1ccccc1)c1cc[n+](Cc2ccccc2)cc1	none
Cc1ccc(-c2nn(-c3ccccc3)cc2/C=N/NS(=O)(=O)c2ccccc2)cc1	none
O=C1c2cccc3c(N4CCCCC4)ccc(c23)C(=O)N1c1ccc(Cl)cn1	none (no result: Arbovirus anti, WT yeast gro inh, CHOP inhibitor)
CC1(C)CC2CC(C)(CN2S(=O)(=O)c2ccc(C(=O)Nc3ccc(S(=O)(=O)N4CCOCC4)cc3)cc2)C1 (stereo not given)	L major viab 99
CN(C)c1ccc(C(=S)N2CCCCCC2)cc1	L major viab 76
CCCOc1ccc(N2C(=O)CC(SC(=N)N3N=C(c4ccccc4)CC3c3ccccc3)C2=O)cc1 (stereo not given)	L major viab 98
Cc1ccc(C)c(N(C(=O)Cn2nnc3ccccc32)C(C(=O)NC(C)(C)C)c2ccsc2)c1 (stereo not given)	CHOP inhibitor 71
COc1cc2c(cc1OC)-c1nnc(-c3cccs3)n1C1(CCCC1)C2	none
CCOC(=O)c1cc2occc2n1CC(=O)Nc1ccc(OC)cc1OC	CHOP inhibitor 84.4
COC(=O)c1cn(NC(=O)Cc2c(F)cccc2Cl)c(=O)c2ccccc12	none
C=C1C(=O)[C@@]23[C@H](O)C[C@@H]4C(C)(C)CC[C@H](O)[C@]4(C)[C@@H]2C[C@H](O)[C@@H]1[C@H]3O	none
CCN1C(=O)c2cccc3c(S(=O)(=O)Nc4ccccc4OC)ccc1c23	none
Clc1cccc(OCCN2CCNCC2)c1	L major viab 100
NC(=O)c1ccsc1NC(=O)Cc1ccc([N+](=O)[O-])cc1	none
O=C(Cn1c(=O)oc2cc(S(=O)(=O)N3CCCC3)ccc21)N1CCN(C2CCCCC2)CC1	L major viab 85
CCc1nnc(NC(=O)Cn2nc(-c3ccccc3OC)ccc2=O)s1	CHOP inhibitor 70.0
CC1CCN(C2(O)C(=O)Nc3ccc(Br)cc32)CC1 (stereo not given)	none
COc1ccccc1C(=O)Nc1ccc2c(c1)nc1n2CCN(Cc2ccccc2)C1	none
CCCCOC(=O)/C=C/c1ccc(OC(=O)OC)c(OC(=O)OC)c1	none
Oc1c(C(Nc2ccccn2)c2cccnc2)cc(Cl)c2cccnc12 (stereo not given)	L major viab 94.5
Cc1cc2c(cc(C(=O)NCCCN3CCOCC3)n2Cc2ccc(Cl)cc2)o1	L major viab 99
COc1ccc(-c2cc(C(F)(F)F)n3nc(C(=O)NCCCn4ccnc4)cc3n2)cc1	L major viab 90
CCOc1ccc2nc(N3CCC(C(=O)N4CCN(C5CCCCC5)CC4)CC3)sc2c1	L major viab 95
Cc1cccc(N2CCN(C(=O)c3cc4c(=O)n(C)c5ccccc5c4n3C)CC2)c1C	CHOP inhibitor 79
C/C=C\C=C\C(=O)Nc1cccc(C2=NOC3(C2)C[C@@H](C(N)=O)N(C(=O)C(c2ccccc2)c2ccccc2)C3)c1 (stereo not given in full)	none (no result: Arbovirus anti, WT yeast gro inh, L major viab)
Cc1oc(-c2cccc(Cl)c2)nc1CN1CCC(C(=O)N2CCN(c3ccccn3)CC2)CC1	none (no result: CHOP inhibitor, L major viab)
O=C(Cn1c(C(=O)NCCCN2CCOCC2)cc2sccc21)c1ccccc1	L major viab 81
COc1ccc(-c2c(C(C)=O)c(C)nc3sc4c(=O)[nH]nnc4c23)cc1	L major viab 59
O=C(NC(=S)Nc1ccc(Cl)cn1)C12CC3CC(CC(C3)C1)C2	WT yeast gro inh 73.1
Cc1nc(N2CCOCC2)nc(OC(C)C)c1[N+](=O)[O-]	CHOP inhibitor 83.8
COc1ccccc1C(CC(=O)Nc1ccc(C)c(C)c1)c1ccc(OC(C)C)cc1 (stereo not given)	L major viab 51
CC(=O)c1cccc(NC(=O)C23CC4CC(C2)CC(n2cncn2)(C4)C3)c1	none
CC(CCc1ccccc1)NC(=O)CCN1N=C(c2ccccc2)CCC1=O (stereo not given)	none
O=C(Nc1sc2c(c1C(=O)O)CCCCC2)c1ccccc1	Arbovirus anti 68.8
COc1ccc(S(=O)(=O)N2CCCCCC2)cc1NC(=O)c1c2c(nc3ccccc13)CCN(Cc1ccccc1)C2	L major viab 54
O=C(CN1CCN(c2ccccn2)CC1)Nc1ccc(Oc2ccccc2)cc1	L major viab 90
Cc1nn(C2CCS(=O)(=O)C2)c(Cl)c1/C=C/C(=O)OCC(=O)c1cc(C)n(-c2ccc(F)cc2)c1C (stereo not given)	L major viab 98
O=C(NC1CCCCC1)C(c1cccs1)N(C(=O)Cc1c[nH]c2ccccc12)c1ccc(F)cc1 (stereo not given)	CHOP inhibitor 91, L major viab 75
COC(=O)Cc1ccc(NC(=S)NCc2cccc(OC)c2)cc1	none
CSc1ccccc1C(=O)OCC(=O)NC1CCS(=O)(=O)C1 (stereo not given)	none

From PubChem BioAssay
